Assay results reported in PubChem BioAssay AID602304 (NMMLSC, 2012).
Entries with a potency or affinity are not part of this list. The source made the active and inactive calls. No rule for the calls is given here.

assay: vacuolar alkalinization by V-ATPase blockade – S. cerevisiae, BCECF dye, powder set 1, dose response (AID 602304); details: BCECF fluorescence; series mostly up to 100 µM; response, vacuolar pH increase: at the top concentration

response, vacuolar pH increase, inactive:
O=C(c1nc2ccccc2s1)N1CCN(c2nc3ccc(F)cc3s2)CC1 -0.84%
O=C(c1ccc([N+](=O)[O-])o1)N1CCN(c2ccccn2)CC1 12.2%
CS(=O)(=O)c1cccc2sc(N3CCN(C(=O)c4ccc([N+](=O)[O-])o4)CC3)nc12 1.7%
Cc1cc(C(=O)N2CCN(c3nc4ccc(F)cc4s3)CC2)n(C)n1 12.2%
O=C(c1ccno1)N1CCN(c2nc3ccc(F)cc3s2)CC1 -0.47%
O=C(c1cccs1)N1CCN(c2nc3ccc(F)cc3s2)CC1 8.03%
O=C(c1ccco1)N1CCN(c2nc3ccc(F)cc3s2)CC1 4.99%
O=C(C1CCCCC1)N1CCN(c2nc3ccc(F)cc3s2)CC1 -0.47%
O=C(c1ccc(Cl)s1)N1CCN(c2nc3ccc(F)cc3s2)CC1 12.2%
O=C(Nc1ccccc1N1CCOCC1)c1ccc([N+](=O)[O-])o1 8.93%
O=C(c1ccc([N+](=O)[O-])o1)N1CCN(c2nccs2)CC1 28.2%
Cc1cc(C(=O)N2CCN(c3nc4ccc(F)cc4s3)CC2)on1 20.2%
O=C(C1CC1)N1CCN(c2nc3ccc(F)cc3s2)CC1 -0.84%
O=C(c1ccc(Br)s1)N1CCN(c2nc3ccc(F)cc3s2)CC1 14.7%
CC(C)(C)C(=O)N1CCN(c2nc3ccc(F)cc3s2)CC1 1.95%
Cc1cc(C(=O)N2CCN(c3nc4ccc(F)cc4s3)CC2)no1 3.47%
CS(=O)(=O)c1ccc2nc(N3CCN(C(=O)c4ccc([N+](=O)[O-])o4)CC3)sc2c1 -0.33%
Cc1cc(C(=O)N2CCN(c3nc4ccc(F)cc4s3)CC2)nn1C 0.97%
O=C(c1cnccn1)N1CCN(c2nc3ccc(F)cc3s2)CC1 4.95%
